From PubChem BioAssay (Tox21) come the findings set out here.

The structures appear in SMILES notation. Results filed as inconclusive are left out. Unmarked numbers belong to inactive results. The source made the active and inactive calls. Unless noted, calls come from the whole dose curve.

The nature of test [1]: qHTS assay to identify small molecule antagonists of the retinoid-related orphan receptor gamma (ROR-gamma) signaling pathway - cell viability counter screen (AID 1159520; active = well fitted curve in the direction sought with a large enough effect in the repeat runs; an effect the other way counts as inactive or inconclusive; note: nearly all actives have a fitted effect of over 50% in size; note: potency is the fitted concentration of half-maximal effect; for activity, negative = cytotoxicity: % is set by controls: 0 for no effect and ±100 for the full control effect). Summed up:
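Tet-on ROR gamma CHO cells (1,000/well) were plated 4 hr, given compounds in DMSO for 2 hr at 37 C, then induced with 1 uM final doxycycline for 16 hr. Viability was read as ATP by CellTiter-Glo luminescence after 30 min.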
(In general: qHTS replaces the single test concentration by a dilution series.)

For test [2], the target named is Nuclear receptor ROR-gamma (Homo sapiens) (UniProt P51449). Briefly: qHTS assay to identify small molecule antagonists of the retinoid-related orphan receptor gamma (ROR-gamma) signaling pathway (AID 1159521; active = well fitted curve in the direction sought with a large enough effect in the repeat runs; an effect the other way counts as inactive or inconclusive; note: nearly all actives have a fitted effect of over 50% in size; note: potency is the fitted concentration of half-maximal effect;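 for activity change, negative = inhibition: CHO cells with doxycycline inducible ROR-gamma driving an RORE luciferase reporter; top concentration of the series differs between compounds; % is set by controls: 0 for no effect and ±100 for the full control effect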). An outline of the steps:
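Screening format: cell-based luciferase reporter in CHO cells with doxycycline-inducible RORγ. Compound pre-exposure lasts 2 h, doxycycline is 1 uM final, induction runs 16 h at 37 C, and ONE-Glo luminescence is read.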

A short description of test [3]: qHTS assay to identify small molecule agonists of the AP-1 signaling pathway - cell viability counter screen (AID 1159525). Note: nearly all actives have a fitted effect of over 55% in size. An outline of the steps: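 ME-180 AP-1-bla, 2500 cells/well, Opti-MEM + 0.5% dialyzed FBS; overnight 37 °C; cpd 15-pt titration, 5 h 37 °C; CellTiter-Glo 30 min RT; luminescence read; normalised to TOAB and DMSO controls.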
The target in test [4] is Retinoic acid receptor RXR-alpha (Homo sapiens) (UniProt P19793). Briefly: qHTS assay to identify small molecule agonists of the RXR signaling pathway (AID 1159527). Note: % is set by controls: 0 for no effect and ±100 for the full control effect; nearly all actives have a fitted effect of over 35% in size. An outline of the steps:
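Fluorescence ratio readout (460 vs 530 nm) from GeneBLAzer RXR-alpha HEK 293T cells after 16 hr compound treatment; cells seeded 5 hr beforehand in low-serum, charcoal-stripped medium.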

Test [5] can be described thus: qHTS assay to identify small molecule agonists of the AP-1 signaling pathway (AID 1159526). For activation: % is set by controls: 0 for no effect and ±100 for the full control effect. Note: potency is the fitted concentration of half-maximal effect.
Test [6] is described as follows: qHTS assay to identify small molecule agonists of the vitamin D receptor (VDR) signaling pathway - cell viability counter screen (AID 743224; active = well fitted curve in the direction sought with a large enough effect in the repeat runs; an effect the other way counts as inactive or inconclusive; note: series mostly up to about 63 µM; % is set by controls: 0 for no effect and ±100 for the full control effect; nearly all actives have a fitted effect of over 50% in size). Summed up: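 VDR-bla cells, 4 h after plating, exposed to compounds for 16 h at 37C; viability then read in the same wells as CellTiter-Glo luminescence after 30 min at room temperature, following the bla FRET read.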
Test [7] in a line: qHTS assay to identify small molecule antagonists of the vitamin D receptor (VDR) signaling pathway - cell viability counter screen (AID 743225; active = well fitted curve in the direction sought with a large enough effect in the repeat runs; an effect the other way counts as inactive or inconclusive; note: % is set by controls: 0 for no effect and ±100 for the full control effect; nearly all actives have a fitted effect of over 50% in size). Summed up: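 In this counter screen, VDR-bla HEK 293T cells receive test compound plus 3 nM final calcitriol for 16 h at 37C. Room-temperature steps of 2 h with the beta-lactamase substrate, then 30 min with CellTiter-Glo, precede the luminescence read.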

Chain of Retinoic acid receptor RXR-alpha (Homo sapiens) (P19793 whole entry, looked up): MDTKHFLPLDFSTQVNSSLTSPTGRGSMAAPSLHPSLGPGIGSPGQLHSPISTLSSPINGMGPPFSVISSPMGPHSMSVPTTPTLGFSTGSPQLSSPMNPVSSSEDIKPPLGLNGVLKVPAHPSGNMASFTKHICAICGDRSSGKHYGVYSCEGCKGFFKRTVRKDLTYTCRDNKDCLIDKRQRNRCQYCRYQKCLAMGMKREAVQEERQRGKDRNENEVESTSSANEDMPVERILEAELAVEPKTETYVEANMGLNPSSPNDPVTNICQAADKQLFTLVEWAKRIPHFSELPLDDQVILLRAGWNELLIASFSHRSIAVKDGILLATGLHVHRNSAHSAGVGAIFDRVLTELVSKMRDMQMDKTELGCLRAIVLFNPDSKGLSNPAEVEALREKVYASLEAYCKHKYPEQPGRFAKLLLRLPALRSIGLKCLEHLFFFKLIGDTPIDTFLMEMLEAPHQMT

`Cc1ccc(C(=O)Cl)cc1`: the Potency result in test [1], in test [2] and in test [3] was “inactive” each time. In addition, in test [4], the result was inactive.

Turning to `CC(O)C#N` (configuration not stated), the Potency result in test [1], in test [2] and in test [3] was “inactive” in each case. In addition, the molecule was classed as inactive in test [4].

As to `COS(=O)(=O)c1ccc(C)cc1`, the Potency result in test [1], in test [2], in test [3] and in test [5] was “inactive” in each case. Further, in test [4], the molecule was called inactive.

In the case of `COCC(=O)N(c1c(C)cccc1C)[C@H](C)C(=O)OC`, the Potency entry in test [1], in test [2], in test [3] and in test [5] was “inactive” in each case. In test [4], the call was inactive.

On to `ClCc1ccccc1CCl`, for which the Potency in test [1] is 43.3 µM (active); in test [2] it was 54.5 µM (active). The Potency entry in test [3] and in test [5] was “inactive” throughout. For the same molecule, the molecule was called inactive in test [4].

As to `Nc1ccc([N+](=O)[O-])cc1Cl`, the Potency result in test [1], in test [2], in test [3] and in test [5] was “inactive” throughout. Besides, in test [4], the outcome was inactive.

On to `N#CCc1ccc(Cl)cc1`, for which the Potency result in test [1], in test [2], in test [3] and in test [5] was “inactive” in each case. In addition, the result in test [4] was inactive.

Take `Oc1ccc(I)cc1`: the Potency entry in test [1], in test [2], in test [3] and in test [5] was “inactive” each time. Further, the result in test [4] was inactive.

`BrCC(Br)c1ccccc1` (configuration not stated): the Potency result in test [1], in test [2], in test [3] and in test [5] was “inactive” in each case. The result in test [4] was inactive.

Consider `CC(=[OH+])/C=C(/C)[O-].CC(=[OH+])/C=C(\C)[O-].CC(=[OH+])/C=C(\C)[O-].[Fe]`, for which the Potency result in test [1], in test [2], in test [3] and in test [5] was “inactive” each time. Moreover, the call in test [4] was inactive.

On to `Cn1[nH]nnc1=S`, for which the Potency entry in test [1], in test [2] and in test [3] was “inactive” in each case. The Potency in test [5] is 49 µM (active). Besides, the outcome in test [4] was inactive.

For the molecule `C=CC(=O)N(C)C`, the Potency result in test [1], in test [2], in test [3] and in test [5] was “inactive” each time. Moreover, the result in test [4] was inactive.

Turning to `CCS(=O)(=O)c1cccnc1S(=O)(=O)NC(=O)Nc1nc(OC)cc(OC)n1`, the Potency result in test [1], in test [2], in test [3] and in test [5] was “inactive” in each case. For the same molecule, in test [4], the outcome was inactive.

With `COC[C@H](C)N(C(=O)CCl)c1c(C)csc1C`, the Potency entry in test [1], in test [2], in test [3] and in test [5] was “inactive” in each case. In test [4], the molecule was classed as inactive.

As to `Clc1ccc(-c2ccc(Cl)c(Cl)c2Cl)c(Cl)c1Cl`, the Potency result in test [6], in test [7], in test [1], in test [2], in test [3] and in test [5] was “inactive” throughout.

As to `N#Cc1ccccc1N`, the Potency entry in test [1], in test [2], in test [3] and in test [5] was “inactive” each time. Also, in test [4], the molecule was called inactive.

On to `CCOP(=S)(OCC)SCCS(=O)(=O)CC`, for which the Potency result in test [1], in test [2], in test [3] and in test [5] was “inactive” throughout. Also, in test [4], the molecule was called inactive.

`Brc1c(Br)c(Br)c(Oc2c(Br)c(Br)c(Br)c(Br)c2Br)c(Br)c1Br`: in test [1], the activity, negative = cytotoxicity is -0.215% [at 19 µM]. For the same molecule, the activity change, negative = inhibition in test [2] is 5.56% [at 19 µM]. The viability change, negative = cytotoxic in test [3] is 2.51% [at 15.8 µM]. Further, the activation is 8.87% [at 15.8 µM] in test [5] and 5.85% [at 15.8 µM] in test [4].

With `C[As+](C)(C)CC(=O)[O-]`, the Potency result in test [1], in test [2] and in test [3] was “inactive” throughout. For the same molecule, the Potency in test [5] was 43.6 µM (active). For the same molecule, the molecule was classed as inactive in test [4].

Consider `Nc1ccc(Cl)cc1C(=O)c1ccccc1`, for which the Potency result in test [1], in test [2] and in test [3] was “inactive” throughout. In addition, in test [4], the molecule was called inactive.

Turning to `Oc1cccc(-c2ccccc2)c1`, the Potency result in test [1], in test [2] and in test [3] was “inactive” each time. Also, in test [4], the call was inactive.

`ClC1=C(Cl)[C@]2(Cl)[C@@H]3[C@@H](Cl)[C@H](Cl)C[C@@H]3[C@@]1(Cl)C2(Cl)Cl`: the Potency result in test [1], in test [2], in test [3] and in test [5] was “inactive” in each case. For the same molecule, the result in test [4] was inactive.

Take `CN(CCCC(O)c1cccnc1)N=O` (configuration not stated): the Potency result in test [1], in test [2], in test [3] and in test [5] was “inactive” each time. For the same molecule, the call in test [4] was inactive.

For `COP(N)(=S)OC`, the Potency entry in test [1], in test [2], in test [3] and in test [5] was “inactive” in each case. Further, the outcome in test [4] was inactive.

In the case of `CN(CCCC(=O)c1cccnc1)N=O`, the Potency result in test [1], in test [2], in test [3] and in test [5] was “inactive” each time. In test [4], the outcome was inactive.

With `Cc1ccc(CCl)cc1`, the Potency entry in test [1], in test [2], in test [3] and in test [5] was “inactive” throughout. Moreover, the call in test [4] was inactive.

For the molecule `N#Cc1ccccc1Cl`, the Potency result in test [1], in test [2], in test [3] and in test [5] was “inactive” in each case. Further, the molecule was called inactive in test [4].

Consider `CC(=O)c1ccc(-c2ccccc2)cc1`, for which the Potency result in test [1], in test [2], in test [3] and in test [5] was “inactive” each time. For the same molecule, the molecule was called inactive in test [4].

As for `N#CCCO`, the Potency entry in test [1], in test [2], in test [3] and in test [5] was “inactive” in each case. For the same molecule, the call in test [4] was inactive.
